# Assay outcomes: PubChem, National Center for Advancing Translational Sciences (NCATS)
# Rows were chosen to be rich in hits. Some 9% of all compounds tested hit in one or more screens of this group.
# Lamin A splicing = qHTS Assay for Modulators of Lamin A Splicing. HeLa LMNA splicing GFP/RFP minigene ratio, 48 h. Potency, µM (top dose mostly 46.1 µM), for the others: at the highest dose ratio change, negative = inhibition, usual class: inhibitors. 200,000 compounds, 0.01% hits. AID 1487, 2009; active means well fitted inhibition curve with a large enough effect in the signal ratio, with a control signal flat, not every such curve was filed as active; inconclusive means small, poorly fitted or top-dose-only effect, or effect the other way, or a change in a side signal; the % refers to the signal ratio; further: on the % scale 0 is the no-effect control and ±100 the full control effect
#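 Read-out is the ratio of GFP to DsRed2 object intensity, acquired by 488 nm laser-scanning cytometry on HeLa lamin A-EGFP minigene reporter cells. Compound incubation 48 hrs at 37 °C in Opti-MEM with 2% FBS; DMSO 0.5% final.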
# HTT aggregate = qHTS Multiplex Assay to Identify Dual Action Probes in a Cell Model of Huntington: Aggregate Formation (GFP); PC12 HttQ103-GFP aggregates, Acumen cytometry, 40 h; 220,000 compounds, 1.1% hits; Potency, µM (highest dose often 46.1 µM), for the others: at the highest dose activity change, negative = inhibition, actives largely listed as inhibitors; further: on the % scale 0 is the no-effect control and ±100 the full control effect; nearly all actives have a fitted effect of over 60% in size
#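 Aggregate formation scored by laser-scanning cytometer (488 excitation, 500–530 emission) in lysed PC12 cells expressing Q103-GFP after 100 nM tebufenozide induction; library tested in dose series, with ATPLite reagent added in the multiplex.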
# ALDH1A1 block = qHTS Assay for Inhibitors of Aldehyde Dehydrogenase 1 (ALDH1A1). Aldehyde dehydrogenase 1A1 (Homo sapiens), P00352. Purified ALDH1A1, NADH fluorescence, propionaldehyde substrate. Potency, µM (doses to about 75.3 µM), for inactives: at the top dose activity, negative = inhibition, usual class: inhibitors. 220,000 compounds, 7.3% hits; active means well fitted inhibition curve with a large enough effect, not every such curve was filed as active; inconclusive means small, poorly fitted or top-dose-only effect, or another doubt; inactive means no such curve, though single readings can be large or run the other way;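 further: plate controls were no enzyme wells and a reference inhibitor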
# HTT cytoprotect = qHTS Multiplex Assay to Identify Dual Action Probes in a Cell Model of Huntington: Cytoprotection (ATP) | PC12 HTT-Q103 induced, cytoprotection, ATP luminescence, 40 h | Potency, µM (series often up to 56.4 µM), for inactives: cytoprotection (ATP increase), hits mostly activators | 230,000 compounds, 0.14% hits | AID 1471, 2008; further: % of control where 0% means no effect; nearly all actives have a fitted effect of over 45% in size
#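 Readout: ATPlite luminescence (ATP level). Model: stable PC12, inducible Htt exon1 Q103-GFP. Inducer: tebufenozide, 100 nM final. Compounds: dose series. No G418 in medium.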
# Luc counter = Counterscreen for Luciferase (Kinase-Glo TM) Inhibition | AID 1379, 2008 | 200,000 compounds, 0.28% hits | Potency, µM (highest dose often 38.3 µM), without a hit: at the top dose activity change, negative = inhibition, actives largely listed as inhibitors | Luciferin 4-monooxygenase (Photuris pensylvanica), Q27757 | Kinase-Glo luciferase, ATP luminescence, 8 min; further: on the % scale 0 is the no-effect control and ±100 the full control effect; nearly all actives have a fitted effect of over 60% in size
#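 Compound is pinned into ATP-containing buffer (10 uM ATP, imidazole pH 7.2, 7 mM MgCl2). Kinase-Glo luciferase reagent is then added. Light output is recorded following an 8-min room-temperature incubation.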
# HPGD block = qHTS Assay for Inhibitors of HPGD (15-Hydroxyprostaglandin Dehydrogenase) | 15-hydroxyprostaglandin dehydrogenase [NAD(+)] (Homo sapiens), P15428 | purified HPGD, NADH fluorescence kinetic, PGE2 substrate | Potency, µM, without a hit: at the top dose activity change, negative = inhibition, usual class: inhibitors | 150,000 compounds, 4.3% hits; active means well fitted inhibition curve with a large enough effect, not every such curve was filed as active; inconclusive means small, poorly fitted or top-dose-only effect, or another doubt; inactive means no such curve, though single readings can be large or run the other way; further: on the % scale 0 is the no-effect control and ±100 the full control effect
# Target sequence (P15428 whole entry, looked up): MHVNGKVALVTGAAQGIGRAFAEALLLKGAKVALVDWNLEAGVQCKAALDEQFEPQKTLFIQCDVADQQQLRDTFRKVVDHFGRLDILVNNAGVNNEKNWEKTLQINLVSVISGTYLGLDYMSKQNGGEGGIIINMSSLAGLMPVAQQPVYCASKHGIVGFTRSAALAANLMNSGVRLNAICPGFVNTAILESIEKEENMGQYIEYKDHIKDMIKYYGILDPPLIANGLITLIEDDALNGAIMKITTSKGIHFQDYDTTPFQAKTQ
#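 NADH formation kinetics: reaction with 30 uM PGE2 and 1 mM NAD+ (final), 20 nM enzyme, Tris-HCl pH 8 with Tween 20, after 15 min compound preincubation at room temperature. Fluorescence change, last versus first of five reads.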
# The depositor's hits bear a star; u = inconclusive; x = no result shown; ! = repeats disagree; [ ] = another dose, or the depositor's remark. Unless noted, the call rests on the fitted dose curve; in most records, active means well fitted curve in the direction sought with a large enough effect; inconclusive means small, poorly fitted or top-dose-only effect, or another doubt; inactive means no such curve, though single readings can be large; an effect the other way counts as inactive or inconclusive. Potency means the concentration at half of the fitted maximal effect.
SMILES,Lamin A splicing,HTT aggregate,ALDH1A1 block,HTT cytoprotect,Luc counter,HPGD block
COCCNC(=O)C(c1ccc(F)cc1)N(Cc1ccco1)C(=O)CCC(=O)Nc1nccs1 (configuration not stated),1%,-11%,10%,-12%,0%,-9%
CC(C)(C)c1ccc2c(c1)C(=O)c1ccccc1C2=O,-5%,-24%,u,0%[10 µM],x,x
O=C(NCCc1ccccc1)c1cccc(Br)n1,x,x,-4%,-19%,0%[39.9 µM],-28%
Cc1ccnc(NC(=O)c2cc3ccccc3oc2=O)c1,-5%[46 µM],-2%,-4%,-17%,11µM*,x
CC(C)S(=O)(=O)CC(=O)c1ccc(Cl)cc1,15%[9.22 µM],0%,-3%,11%,0%,x
OCCCNc1cc(-c2ccnc(Nc3cccc(Cl)c3)n2)ccn1,x,0.71µM*,x,-5%[10 µM],x,x
Cc1cc(C(=O)CCl)c(C)n1Cc1ccco1,x,u,0.1µM*,3%,-1%,x
Cc1cc(C)c2nc(N3CCC(C(=O)N4CCCC4)CC3)sc2c1,u,12%,-12%,-4%,-3%,13µM*
COc1ccc(CCNC(=S)NC(=O)c2ccccc2)cc1C,x,3%[9.22 µM],x,19%[10 µM],x,x
Cc1ccc(Cl)cc1NC(=S)NCCCSC1CCCCC1,u,22µM*,u,-195%,-1%,x
O=C1CCCC=C1[C@H](O)c1ccc([N+](=O)[O-])cc1,x,x,-4%[13.5 µM],-10%[10 µM],x,x
CN(C)/C=C/C(=O)c1cccc(C(F)(F)F)c1,x,-16%,u,-29%,-1%,x
O=S(=O)(Nc1nccs1)c1cnc(Cl)c(Br)c1,0%,-19%,u,10%[10 µM],2%,-13%
Cc1ccc(Nc2c(-c3ccccn3)nc3cc(C)ccn23)cc1,x,7.9µM*,-5%,-116%,-3%,x
CCCCNC(=O)CC1N=C2c3ccccc3N=C(SCC(=O)Nc3ccc(OC)cc3)N2C1=O (configuration not stated),11%,25%,5%,-14%,1%,-10%
CCCN(CCC)CC(O)Cn1c2ccccc2c2ccccc21 (configuration not stated),x,-11%[9.22 µM],-3%,-16%[10 µM],-3%,x
Cc1cc(O)c2c(c1)C(=O)c1cccc(O)c1C2=O,u,-1%,13µM*!,-13%[1.9 µM],-1%,-6%
COc1ccc(CNCc2ccco2)cc1OCc1ccccc1,-2%,3%,11µM*,-21%[10 µM],16%,-11%
Cc1cc(Nc2c(C)n(C)n(-c3ccccc3)c2=O)n2c(nc3ccccc32)c1C#N,6%,-10%,u,-27%,-5%,-15%
O=C(COC(=O)C1CCC1)NCc1ccccc1Cl,3%,-9%,u,-6%[10 µM],-5%,8.9µM*
CCc1nc2c(oc3ccccc32)c(=O)[nH]1,-2%[0.0737 µM],14%,u,-6%,-10%,-17%
Cc1noc(C)c1-c1cc(NCCN2CCOCC2)ncn1,0%,x,20µM*,u,x,x
O=C(Oc1ccc(OC(=O)c2ccco2)c(S(=O)(=O)c2ccc(Br)cc2)c1)c1ccco1,u,11%,u,-14%,-1%,28µM*
O=C(Oc1ccc2ccccc2c1Br)N1CCCCCC1,u,u,-3%,-15%,-12%,32µM*
